Measured values as given in the supplement of paper PMC10849652.
Of roughly 7,900 targets only a part is listed; those with a hit were picked by preference. About 0.6% of all pairs of compound and target were hits.

Legend:
Test in all cases: log2 fold change, soluble protein after heating vs DMSO (PISA); higher = thermal stabilisation; K562 cells, 10 uM, 30 min; active = over 0.2 and 3.5 SD of the protein, either way, in both replicates (recomputed)
erlotinib = compound: C#Cc1cccc(Nc2ncnc3cc(OCCOC)c(OCCOC)cc23)c1 [erlotinib]
Summary of the method: (§1)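 Soluble protein was defined as the supernatant after 21,000xg for 90 min. It came from K562 cells at 2×10^6 cells/mL given 10 μM compound for 30 min, heated in aliquots for 3 min across 48°C-58°C, pooled, and extracted in PBS with 0.5% NP-40 at 4°C, and was quantified by TMTpro 16plex LC-MS/MS with equalised channel sums. Thermal stability against control samples, from duplicates, is reported as log2 fold change.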

[1] = compound: C/C(=N\NC(=O)C1=CC(=CC=C1)S(=O)(=O)N2CCOCC2)/C3=C(C=CC(=C3)Cl)O
Summary of the method: as §1

[2] = compound: C1=CC(=C(C=C1Cl)C2=NC3=NC=CN=C3C(=N2)NC4=CC=NC=C4)F
Summary of the method: as §1

[3] = compound: C1=CC(=CC=C1C2=NC3=C(N2)C=C(C=C3)C(=O)N)OC4=CC=C(C=C4)Cl
Summary of the method: as §1

[4] = compound: C1=CC2=C(C=CC(=C2)/C=C\3/C(=O)NC(=NCC4=CC=CS4)S3)N=C1
Summary of the method: as §1

[5] = compound: C1=CC2=NC=CN=C2C=C1/C=C/3\C(=O)NC(=O)S3
Summary of the method: as §1

[6] = compound: C1=CC=C(C=C1)C2=NC(=C(N2)C3=CC=NC=C3)C4=CC(=C(C=C4)Cl)O
Summary of the method: as §1

[7] = compound: C1=CC=C2C(=C1)C3=NNC4=CC=CC(=C43)C2=O
Summary of the method: as §1

[8] = compound: C1CCN(C1)C(=O)NC2=CC=CC(=C2)NC3=NC=C(C(=N3)NCCC4=CN=CN4)Br
Summary of the method: as §1

[9] = compound: C1CN(CCC1(CC2=CC=C(C=C2)Cl)N)C3=NC=NC4=C3C=CN4
Summary of the method: as §1

Measured: log2 fold change

RBM8A (UniProt Q9Y5S9)
inactive: erlotinib -0.021 | [1] -0.014 | [2] 0.012 | [3] -0.008 | [4] -0.076 | [5] 0.024 | [6] -0.069 | [7] -0.035 | [8] 0.025 | [9] 0.003

SF3B5 (UniProt Q9BWJ5)
inactive: erlotinib -0.088 | [1] -0.04 | [2] 0.319 | [3] 0.051 | [4] 0.023 | [5] 0.199 | [7] 0.107 | [8] -0.104 | [9] -0.002

RSRC1 (UniProt Q96IZ7)
inactive: erlotinib 0 | [1] 0.135 | [2] -0.148 | [3] 0.071 | [4] -0.033 | [5] -0.057 | [6] -0.026 | [7] -0.073 | [8] 0.016 | [9] -0.1

RPS3 (UniProt P23396)
inactive: erlotinib -0.136 | [1] -0.072 | [2] -0.224 | [3] 0.061 | [4] -0.026 | [5] -0.027 | [6] -0.073 | [7] -0.03 | [8] 0.093 | [9] -0.156

SCAF11 (UniProt Q99590)
inactive: erlotinib -0.074 | [1] -0.09 | [2] -0.16 | [3] 0.03 | [4] -0.134 | [5] -0.076 | [6] -0.014 | [7] -0.068 | [8] 0.125 | [9] -0.035

SKP1 (UniProt P63208)
inactive: erlotinib -0.003 | [1] -0.036 | [2] 0.05 | [3] -0.011 | [4] -0.048 | [5] 0.045 | [6] 0.047 | [7] 0.009 | [8] -0.006 | [9] 0.03

RALGPS2 (UniProt Q86X27)
Sequence of UniProt Q86X27 (Q86X27 whole entry, looked up): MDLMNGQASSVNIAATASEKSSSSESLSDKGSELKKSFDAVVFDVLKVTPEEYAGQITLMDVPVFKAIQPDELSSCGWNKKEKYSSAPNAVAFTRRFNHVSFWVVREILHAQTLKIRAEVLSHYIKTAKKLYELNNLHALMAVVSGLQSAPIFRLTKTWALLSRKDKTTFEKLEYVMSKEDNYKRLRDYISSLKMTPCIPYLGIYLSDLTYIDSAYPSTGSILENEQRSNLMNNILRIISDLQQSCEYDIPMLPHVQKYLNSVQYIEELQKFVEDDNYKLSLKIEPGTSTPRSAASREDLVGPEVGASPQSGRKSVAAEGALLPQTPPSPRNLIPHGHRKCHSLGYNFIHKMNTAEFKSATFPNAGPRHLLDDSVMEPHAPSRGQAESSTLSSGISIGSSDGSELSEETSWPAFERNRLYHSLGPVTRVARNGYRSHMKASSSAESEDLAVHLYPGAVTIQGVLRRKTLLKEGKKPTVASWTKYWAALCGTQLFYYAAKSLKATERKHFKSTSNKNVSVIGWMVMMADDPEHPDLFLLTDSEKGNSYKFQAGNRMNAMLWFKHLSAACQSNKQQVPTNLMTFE
inactive: erlotinib -0.43 | [1] -0.07 | [2] -0.321 | [3] 0.037 | [4] -0.079 | [5] 0.111 | [7] -0.012 | [8] -0.06 | [9] 0.154

RPS19 (UniProt P39019)
inactive: erlotinib -0.141 | [1] -0.102 | [2] -0.274 | [3] 0.057 | [4] -0.082 | [5] -0.044 | [6] -0.026 | [7] -0.015 | [8] 0.094 | [9] -0.145

RAP2C (UniProt Q9Y3L5)
Sequence of UniProt Q9Y3L5 (Q9Y3L5 whole entry, looked up): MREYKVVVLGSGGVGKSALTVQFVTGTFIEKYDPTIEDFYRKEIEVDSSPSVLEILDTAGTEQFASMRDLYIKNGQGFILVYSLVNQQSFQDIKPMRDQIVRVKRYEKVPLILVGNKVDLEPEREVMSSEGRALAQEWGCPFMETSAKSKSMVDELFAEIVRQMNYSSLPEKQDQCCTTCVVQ
inactive: erlotinib 0.021 | [1] 0.119 | [2] 0.205 | [3] 0.01 | [4] -0.097 | [5] 0.026 | [6] 0.026 | [7] 0.167 | [8] -0.008 | [9] 0.034

RPL38 (UniProt P63173)
inactive: erlotinib 0.024 | [1] -0.05 | [2] -0.148 | [3] 0.026 | [4] -0.102 | [5] -0.025 | [6] -0.027 | [7] 0.026 | [8] 0.033 | [9] -0.106

REL (UniProt Q04864)
inactive: erlotinib 0.076 | [1] -0.013 | [2] -0.007 | [3] 0.003 | [4] 0.024 | [5] -0.037 | [6] -0.029 | [7] -0.013 | [8] -0.082 | [9] 0.01

RECQL (UniProt P46063)
Sequence of UniProt P46063 (P46063 whole entry, looked up): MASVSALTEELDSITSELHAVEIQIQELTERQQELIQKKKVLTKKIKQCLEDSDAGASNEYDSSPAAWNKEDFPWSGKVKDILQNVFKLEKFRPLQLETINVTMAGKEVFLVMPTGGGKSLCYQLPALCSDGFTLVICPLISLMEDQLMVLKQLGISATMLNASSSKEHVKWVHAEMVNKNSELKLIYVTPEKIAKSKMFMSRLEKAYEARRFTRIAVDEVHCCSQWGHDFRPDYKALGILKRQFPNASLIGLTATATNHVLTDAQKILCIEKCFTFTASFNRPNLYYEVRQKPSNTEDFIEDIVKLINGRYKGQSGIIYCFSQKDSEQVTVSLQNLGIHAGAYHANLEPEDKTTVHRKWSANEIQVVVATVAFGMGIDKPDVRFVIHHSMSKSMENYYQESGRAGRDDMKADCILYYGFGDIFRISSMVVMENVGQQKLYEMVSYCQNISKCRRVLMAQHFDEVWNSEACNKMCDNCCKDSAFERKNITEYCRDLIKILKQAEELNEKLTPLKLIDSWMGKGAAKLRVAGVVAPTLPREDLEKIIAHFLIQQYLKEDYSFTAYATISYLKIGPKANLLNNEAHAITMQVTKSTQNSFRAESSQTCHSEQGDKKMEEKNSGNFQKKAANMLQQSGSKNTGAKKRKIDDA
inactive: erlotinib -0.019 | [1] 0.072 | [2] 0.066 | [3] -0.005 | [4] 0.046 | [5] 0.004 | [6] -0.004 | [7] -0.003 | [8] -0.062 | [9] 0.01

RABGAP1L isoform 5 (UniProt Q5R372)
inactive: erlotinib 0.114 | [1] 0.043 | [2] -0.076 | [3] 0.089 | [4] -0.007 | [5] 0.045 | [7] -0.097 | [8] 0.023 | [9] 0.016

RPA1 (UniProt P27694)
Sequence of UniProt P27694 (P27694 whole entry, looked up): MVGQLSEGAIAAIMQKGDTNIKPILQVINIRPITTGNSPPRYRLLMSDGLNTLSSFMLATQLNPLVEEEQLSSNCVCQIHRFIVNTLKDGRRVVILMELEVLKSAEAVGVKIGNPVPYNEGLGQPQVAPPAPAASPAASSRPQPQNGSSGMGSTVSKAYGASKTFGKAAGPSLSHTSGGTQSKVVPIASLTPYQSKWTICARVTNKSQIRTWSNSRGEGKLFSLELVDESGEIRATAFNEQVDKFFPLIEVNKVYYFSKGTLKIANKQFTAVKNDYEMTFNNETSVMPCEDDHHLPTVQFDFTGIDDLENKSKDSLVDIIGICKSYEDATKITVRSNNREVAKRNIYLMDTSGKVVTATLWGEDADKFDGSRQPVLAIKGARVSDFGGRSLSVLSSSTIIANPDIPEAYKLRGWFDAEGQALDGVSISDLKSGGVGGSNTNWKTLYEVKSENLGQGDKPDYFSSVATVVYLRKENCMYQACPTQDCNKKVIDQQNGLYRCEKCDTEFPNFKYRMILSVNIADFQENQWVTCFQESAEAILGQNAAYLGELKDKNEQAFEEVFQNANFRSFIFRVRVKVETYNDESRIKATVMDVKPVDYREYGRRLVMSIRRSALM
inactive: erlotinib 0.003 | [1] 0.07 | [2] 0.147 | [3] 0.008 | [4] -0.005 | [5] 0.003 | [6] 0.027 | [7] 0.075 | [8] -0.013 | [9] -0.021

SEPTIN5 (UniProt Q99719)
inactive: erlotinib 0.009 | [1] 0.014 | [2] 0.021 | [3] 0.006 | [4] 0.004 | [5] 0.019 | [6] -0.011 | [7] 0.015 | [8] -0.012 | [9] 0.039

RALA (UniProt P11233)
inactive: erlotinib 0.087 | [1] -0.005 | [2] 0.033 | [3] -0.05 | [4] 0.005 | [5] 0.056 | [6] -0.076 | [7] -0.045 | [8] -0.066 | [9] 0.104

SEPTIN5 (UniProt G3XAH0)
inactive: erlotinib 0.009 | [1] -0.251 | [2] 0.146 | [3] 0.076 | [4] -0.022 | [5] -0.035 | [6] 0.014 | [7] -0.24 | [8] 0.009 | [9] 0.049

RNPEP (UniProt Q9H4A4)
inactive: erlotinib 0.053 | [1] 0.053 | [2] 0.053 | [3] 0.007 | [4] 0.009 | [5] 0.019 | [6] 0.036 | [7] -0.008 | [8] -0.004 | [9] -0.016

ROCK2 (UniProt O75116)
Sequence of UniProt O75116 (O75116 whole entry, looked up): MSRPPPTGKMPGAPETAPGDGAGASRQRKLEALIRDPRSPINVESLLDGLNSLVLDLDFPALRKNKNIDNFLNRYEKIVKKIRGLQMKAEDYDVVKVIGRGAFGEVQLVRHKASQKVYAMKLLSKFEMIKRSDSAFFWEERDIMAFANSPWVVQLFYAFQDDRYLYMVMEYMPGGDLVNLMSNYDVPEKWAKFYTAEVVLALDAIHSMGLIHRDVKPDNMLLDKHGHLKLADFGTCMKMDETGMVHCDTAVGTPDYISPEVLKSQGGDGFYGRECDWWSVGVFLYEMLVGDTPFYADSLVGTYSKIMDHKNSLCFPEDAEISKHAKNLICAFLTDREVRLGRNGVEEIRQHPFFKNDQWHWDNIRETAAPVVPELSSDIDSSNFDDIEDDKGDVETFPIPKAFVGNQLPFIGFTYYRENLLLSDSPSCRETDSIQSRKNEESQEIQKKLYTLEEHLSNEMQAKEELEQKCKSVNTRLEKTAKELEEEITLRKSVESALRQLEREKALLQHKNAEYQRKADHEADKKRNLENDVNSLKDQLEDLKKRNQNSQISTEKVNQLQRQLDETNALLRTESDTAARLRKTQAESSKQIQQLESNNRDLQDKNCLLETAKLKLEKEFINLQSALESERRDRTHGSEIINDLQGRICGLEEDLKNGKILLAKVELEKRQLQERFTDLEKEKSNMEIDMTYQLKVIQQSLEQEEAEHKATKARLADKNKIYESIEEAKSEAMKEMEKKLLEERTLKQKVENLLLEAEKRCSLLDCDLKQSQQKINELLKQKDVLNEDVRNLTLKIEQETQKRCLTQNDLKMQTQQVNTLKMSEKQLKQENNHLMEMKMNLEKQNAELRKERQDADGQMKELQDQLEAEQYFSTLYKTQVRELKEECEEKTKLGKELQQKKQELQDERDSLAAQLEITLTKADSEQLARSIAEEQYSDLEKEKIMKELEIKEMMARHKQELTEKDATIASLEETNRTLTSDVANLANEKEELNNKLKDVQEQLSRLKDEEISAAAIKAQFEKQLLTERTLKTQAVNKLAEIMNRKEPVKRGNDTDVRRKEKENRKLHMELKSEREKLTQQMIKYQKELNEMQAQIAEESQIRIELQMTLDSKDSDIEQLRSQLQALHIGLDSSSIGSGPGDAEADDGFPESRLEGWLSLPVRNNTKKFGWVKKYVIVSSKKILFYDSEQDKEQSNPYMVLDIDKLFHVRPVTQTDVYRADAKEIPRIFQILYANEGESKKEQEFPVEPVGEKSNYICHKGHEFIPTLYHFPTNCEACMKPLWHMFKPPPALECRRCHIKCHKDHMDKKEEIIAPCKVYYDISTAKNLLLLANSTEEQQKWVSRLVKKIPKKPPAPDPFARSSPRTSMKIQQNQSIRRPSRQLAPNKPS
inactive: erlotinib 0.05 | [1] 0.02 | [2] 0.031 | [3] 0.003 | [4] 0.158 | [5] 0.126 | [6] -0.009 | [7] -0.071 | [8] 0.036 | [9] 0.099

RAD50, A0A494C0Y7
inactive: [1] -0.029 | [4] 0.049 | [5] -0.077 | [6] -0.111 | [7] 0.048 | [8] -0.033 | [9] 0.143

SHROOM2 (UniProt Q13796)
active: [1] -1.03
inactive: erlotinib 0.266 | [2] 0.095 | [3] -0.361 | [4] 0.069 | [5] -0.021 | [7] 0.013 | [8] -0.027 | [9] 0.303

SDC3 (UniProt O75056)
Sequence of UniProt O75056 (O75056 whole entry, looked up): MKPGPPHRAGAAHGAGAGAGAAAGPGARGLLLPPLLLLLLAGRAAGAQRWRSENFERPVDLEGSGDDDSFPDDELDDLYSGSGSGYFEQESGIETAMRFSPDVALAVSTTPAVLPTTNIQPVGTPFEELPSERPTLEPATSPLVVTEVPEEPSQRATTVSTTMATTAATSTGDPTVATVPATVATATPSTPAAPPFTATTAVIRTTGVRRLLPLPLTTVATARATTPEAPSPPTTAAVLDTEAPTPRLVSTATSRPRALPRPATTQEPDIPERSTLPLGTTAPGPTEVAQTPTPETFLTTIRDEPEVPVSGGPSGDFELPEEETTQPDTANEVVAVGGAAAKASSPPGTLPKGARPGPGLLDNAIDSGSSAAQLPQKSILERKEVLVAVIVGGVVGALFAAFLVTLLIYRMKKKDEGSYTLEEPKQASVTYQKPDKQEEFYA
inactive: [1] -0.135 | [2] -0.015 | [4] 0.05 | [7] -0.157 | [8] -0.139 | [9] 0.203

RNF185 (UniProt Q96GF1)
Sequence of UniProt Q96GF1 (Q96GF1 whole entry, looked up): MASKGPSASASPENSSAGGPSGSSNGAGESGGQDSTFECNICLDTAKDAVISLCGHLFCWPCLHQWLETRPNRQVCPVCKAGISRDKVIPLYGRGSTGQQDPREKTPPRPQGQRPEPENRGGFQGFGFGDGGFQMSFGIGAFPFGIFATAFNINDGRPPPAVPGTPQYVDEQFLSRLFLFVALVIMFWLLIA
inactive: erlotinib -0.054 | [1] -0.006 | [3] 0.009 | [4] 0.136 | [5] 0.026 | [6] 0.133 | [7] -0.007 | [8] 0.457 | [9] -0.031

SH3PXD2B (UniProt A1X283)
Sequence of UniProt A1X283 (A1X283 whole entry, looked up): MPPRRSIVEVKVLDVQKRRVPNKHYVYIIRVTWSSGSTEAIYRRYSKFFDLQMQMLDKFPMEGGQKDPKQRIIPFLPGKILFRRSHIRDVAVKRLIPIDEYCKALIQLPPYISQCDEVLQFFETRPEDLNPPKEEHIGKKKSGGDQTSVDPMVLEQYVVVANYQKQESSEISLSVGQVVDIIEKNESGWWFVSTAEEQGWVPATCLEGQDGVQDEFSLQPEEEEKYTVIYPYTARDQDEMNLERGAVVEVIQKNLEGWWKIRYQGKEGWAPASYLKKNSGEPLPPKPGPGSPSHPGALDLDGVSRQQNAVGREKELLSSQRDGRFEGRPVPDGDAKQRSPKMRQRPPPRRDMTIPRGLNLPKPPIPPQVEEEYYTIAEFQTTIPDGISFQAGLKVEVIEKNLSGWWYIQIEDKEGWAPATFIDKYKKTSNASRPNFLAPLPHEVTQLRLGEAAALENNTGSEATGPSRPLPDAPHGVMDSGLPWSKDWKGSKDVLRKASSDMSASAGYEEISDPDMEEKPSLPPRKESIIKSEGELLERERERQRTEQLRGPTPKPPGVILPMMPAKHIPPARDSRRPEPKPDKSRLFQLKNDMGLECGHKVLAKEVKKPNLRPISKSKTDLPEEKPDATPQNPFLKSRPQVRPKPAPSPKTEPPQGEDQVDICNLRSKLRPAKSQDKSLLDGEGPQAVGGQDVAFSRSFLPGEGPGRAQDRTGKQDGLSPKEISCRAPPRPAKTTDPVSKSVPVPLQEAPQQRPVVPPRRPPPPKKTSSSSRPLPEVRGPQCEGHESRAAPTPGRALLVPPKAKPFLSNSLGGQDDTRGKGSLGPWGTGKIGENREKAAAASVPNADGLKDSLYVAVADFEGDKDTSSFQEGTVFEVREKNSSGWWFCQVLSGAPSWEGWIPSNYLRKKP
inactive: erlotinib 0 | [1] -0.036 | [2] -0.013 | [3] -0.153 | [4] 0.04 | [5] -0.012 | [7] 0.04 | [8] -0.034 | [9] 0.132

RUFY3 isoform 3 (UniProt Q7L099)
inactive: erlotinib 0.019 | [1] 0.012 | [3] -0.03 | [4] -0.028 | [6] 0.011 | [7] 0.065 | [8] -0.075 | [9] -0.07

RPS19 (UniProt M0R2L9)
inactive: [1] -0.054 | [4] -0.246 | [7] 0.732 | [8] 0.522 | [9] -0.095

RCOR3 isoform 3 (UniProt Q9P2K3)
inactive: erlotinib 0.116 | [1] 0.084 | [3] -0.008 | [4] 0.022 | [5] -0.01 | [6] -0.011 | [7] 0.018 | [8] -0.003 | [9] 0.057

RPAIN isoform 8 (UniProt Q86UA6)
inactive: [1] 0.205 | [2] 0.085 | [4] -0.03 | [5] 0.048 | [6] 0.083 | [7] 0.009 | [8] -0.035 | [9] -0.002

SIK3 (UniProt H0Y4E8)
inactive: erlotinib -0.074 | [1] 0.045 | [3] 0.094 | [4] 0.074 | [6] -0.163 | [7] -0.099 | [8] 0.051 | [9] 0.15

RBM6 (UniProt P78332)
inactive: [1] 0.019 | [4] 0.036 | [7] -0.1 | [8] 0.048 | [9] 0.018

RICTOR isoform 3 (UniProt Q6R327)
inactive: erlotinib 0.116 | [1] 0.025 | [2] -0.067 | [3] 0.36 | [4] -0.031 | [7] -0.136 | [8] 0.054 | [9] -0.001

RNF26 (UniProt Q9BY78)
inactive: [5] -0.08 | [6] -0.073

RPS6KA5 (UniProt O75582)
inactive: erlotinib 0.239 | [2] -0.079 | [3] -0.234 | [6] -0.091

RAB3D (UniProt O95716)
inactive: erlotinib -0.094 | [1] 0.036 | [3] -0.141 | [4] -0.055 | [5] 0.006 | [6] -0.145 | [7] -0.058 | [8] 0.007 | [9] 0.036

RPS3A (UniProt D6R9B6)
inactive: [1] -0.359 | [4] 0.198 | [7] -0.243 | [8] 0.303 | [9] 0.034
